Measurements: PubChem BioAssay (NCI)
Where “and” joins values, the source holds several entries; their conditions need not be identical. Identical values can stand only once. The panel holds about 79,000 compounds, 15% with a hit somewhere; the sample as a whole holds those more often. Where a structure was tested more than once in an assay, its records may differ in their call. Calls of active or inactive are those of the source. Cut-off read from the data, not from the text of the source: active = growth inhibition above about 70%; inactive = the rest.

What was measured:
[1] = NCI Yeast Anticancer Drug Screen. Data for the rad50 strain (AID 155);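 note: 0% = growth of vehicle-only cultures of the same strain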; conditions: S. cerevisiae rad50 strain growth inhibition, stronger effect = higher value
In short: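 Compounds were tested on a yeast strain with an engineered DNA damage repair alteration; the reported value is growth inhibition normalised to vehicle treatment.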

[2] = NCI Yeast Anticancer Drug Screen. Data for the mec2-1 strain (AID 157); conditions: S. cerevisiae mec2-1 strain, stronger effect = higher value
In short: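 mec2-1 yeast strain, carrying an alteration in DNA damage repair or cell cycle control, was exposed to compounds; growth inhibition was measured relative to vehicle-treated controls.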

[3] = NCI Yeast Anticancer Drug Screen. Data for the sgs1 mgt1 strain (AID 161);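 note: 0% = growth of cultures given vehicle only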; conditions: S. cerevisiae sgs1 mgt1 strain, stronger effect = higher value
In short: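 Yeast cells carrying a defined DNA-repair defect were exposed to test compounds. Growth inhibition was measured relative to vehicle-treated controls.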

[4] = NCI Yeast Anticancer Drug Screen. Data for the cln2 rad14 strain (AID 165);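 note: 0% = growth equal to vehicle treated cultures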; conditions: S. cerevisiae cln2 rad14 strain, stronger effect = higher value
In short: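 Yeast carrying cln2 and rad14 alterations (cell cycle control and DNA damage repair) were exposed to compounds. Growth inhibition was measured against vehicle-treated controls.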

[5] = NCI Yeast Anticancer Drug Screen. Data for the bub3 strain (AID 167); conditions: S. cerevisiae bub3 mutant strain, stronger effect = higher value
In short: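 Growth of a checkpoint-deficient yeast mutant is measured after compound exposure. Values represent inhibition relative to vehicle.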

[6] = NCI Yeast Anticancer Drug Screen. Data for the mlh1 rad18 strain (AID 175); conditions: S. cerevisiae mlh1 rad18 strain growth inhibition, stronger effect = higher value
In short: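 Growth inhibition of the yeast strain was measured after compound exposure and expressed relative to vehicle-treated controls. The strain carries defined defects in DNA damage repair.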

[7] = at 5.0 µM (retest, dose inferred, filed as 0.5)
[8] = at 50.0 µM (retest, dose inferred, filed as 5.0)

SMILES | growth inhibition [1, 7] | growth inhibition [1, 8] | growth inhibition ([1]; at 50.0 µM) | growth inhibition [2, 7] | growth inhibition [2, 8] | growth inhibition ([2]; at 50.0 µM) | growth inhibition [3, 7] | growth inhibition [3, 8] | growth inhibition ([3]; at 50.0 µM) | growth inhibition [4, 7] | growth inhibition [4, 8] | growth inhibition ([4]; at 50.0 µM) | growth inhibition [5, 7] | growth inhibition [5, 8] | growth inhibition ([5]; at 50.0 µM) | growth inhibition [6, 7] | growth inhibition [6, 8] | growth inhibition ([6]; at 50.0 µM)
O=C1COC(=O)/C1=C/c1ccc2c(c1)OCO2 | 12% (inactive) and 15% (inactive) | 78% (active) and 86% (active) | 76.6% (active) and 77.4% (active) | 16% (inactive) and 26% (inactive) | 84% (active) and 90% (active) | 64.1% (inactive) and 84.5% (active) | 18% (inactive) | 69% (inactive) and 93% (active) | 78.5% (active) and 86.4% (active) | 4% (inactive) and 15% (inactive) | 71% (active) and 61% (inactive) | 56% (inactive) and 54.6% (inactive) | 2% (inactive) and 4% (inactive) | 82% (active) and 89% (active) | 65.5% (inactive) and 88% (active) | 9% (inactive) and 14% (inactive) | 81% (active) | 93.2% (active) and 95.1% (active)
CSCCC(NS(=O)(=O)Cc1ccccc1)C(=O)NNc1ccccc1 (stereo not given) | -4% (inactive) and 18% (inactive) | 44% (inactive) and 71% (active) | 72% (active) and 51.2% (inactive) | 0% (inactive) and 2% (inactive) | 30% (inactive) and 34% (inactive) | 30.7% (inactive) and 41.2% (inactive) | -12% (inactive) and 10% (inactive) | 65% (inactive) and 58% (inactive) | 55.9% (inactive) and 63.3% (inactive) | 14% (inactive) and 5% (inactive) | 44% (inactive) and 60% (inactive) | 56.4% (inactive) and 40.1% (inactive) | 2% (inactive) and 16% (inactive) | 42% (inactive) and 93% (active) | 46.6% (inactive) and 73.8% (active) | 33% (inactive) and 18% (inactive) | 79% (active) and 65% (inactive) | 76.9% (active) and 76.8% (active)
Nc1cc(F)c2c(c1)Cc1ccccc1-2 | 1% (inactive) | 95% (active) | 84.3% (active) | -3% (inactive) | 60% (inactive) | 39.2% (inactive) | -6% (inactive) | 84% (active) | 82.7% (active) | 8% (inactive) | 32% (inactive) | 23.7% (inactive) | 9% (inactive) | 92% (active) | 71% (active) | 12% (inactive) | 97% (active) | 58.1% (inactive)
CCN(C(=O)C(Cl)Cl)C(Cc1ccccc1)c1ccccc1 (stereo not given) | -1% (inactive) | 58% (inactive) | 91.5% (active) | -1% (inactive) | 61% (inactive) | 96.3% (active) | -1% (inactive) | 80% (active) | 93.8% (active) | -4% (inactive) | 74% (active) | 86.8% (active) | 10% (inactive) | 61% (inactive) | 86.8% (active) | 2% (inactive) | 72% (active) | 86% (active)
O=[N+]([O-])c1ccc(Cl)c(C2CC(c3cccc4ccccc34)=Nc3ccccc3S2)c1 (stereo not given) | 0% (inactive) | 0% (inactive) | 31.1% (inactive) | 0% (inactive) | 2% (inactive) | 83% (active) | 2% (inactive) | 12% (inactive) | 30.6% (inactive) | -1% (inactive) | 0% (inactive) | 43.2% (inactive) | 2% (inactive) | 7% (inactive) | 35.2% (inactive) | -1% (inactive) | 6% (inactive) | 58.3% (inactive)
C=C(C)C(=O)Oc1ccc(NC(=O)c2ccccc2)ccc1=O | 5% (inactive) and -1% (inactive) | 96% (active) and 95% (active) | 92.5% (active) and 96.7% (active) | 2% (inactive) and 26% (inactive) | 96% (active) | 75.2% (active) and 83.6% (active) | 7% (inactive) and 19% (inactive) | 95% (active) and 98% (active) | 96% (active) and 94.3% (active) | -1% (inactive) and 1% (inactive) | 92% (active) | 89.5% (active) and 83.8% (active) | 5% (inactive) and 0% (inactive) | 94% (active) and 93% (active) | 89.5% (active) and 93% (active) | 13% (inactive) and 6% (inactive) | 98% (active) | 96.8% (active) and 96.6% (active)
Nc1ncnc2c1ncn2CCCl | 2% (inactive) | -4% (inactive) | 8.2% (inactive) | -2% (inactive) | 5% (inactive) | -1.35% (inactive) | 2% (inactive) | 10% (inactive) | 14.3% (inactive) | -7% (inactive) | 5% (inactive) | -6.85% (inactive) | -2% (inactive) | 6% (inactive) | 32.4% (inactive) | -2% (inactive) | -4% (inactive) | 50.2% (inactive)
O=C(N/C=C/C=C/Sc1ccccc1)OCc1ccccc1 | 6% (inactive) | 97% (active) | 0.05% (inactive) | -6% (inactive) | 98% (active) | 21.8% (inactive) | -20% (inactive) | 98% (active) | 38.6% (inactive) | 23% (inactive) | 97% (active) | -4.35% (inactive) | 5% (inactive) | 99% (active) | 2.2% (inactive) | -8% (inactive) | 98% (active) | 17.6% (inactive)
NNC(=O)c1ccc(NC(=O)CSc2nc3ccccc3s2)cc1 | -4% (inactive) | 35% (inactive) | 92.7% (active) | 6% (inactive) | 28% (inactive) | 79% (active) | 9% (inactive) | 59% (inactive) | 96.2% (active) | 0% (inactive) | 48% (inactive) | 31.2% (inactive) | 52% (inactive) | 82% (active) | 97.8% (active) | 86% (active) | 82% (active) | 98.6% (active)
CCCCCCCCCCCCOC(=O)C(C)OC(C)=O (stereo not given) | 1% (inactive) and 2% (inactive) | 99% (active) and 97% (active) | 98.8% (active) and 98.9% (active) | -1% (inactive) and 1% (inactive) | 99% (active) and 98% (active) | 98.5% (active) and 98.8% (active) | 2% (inactive) and 5% (inactive) | 99% (active) | 99.2% (active) and 7.6% (inactive) | -1% (inactive) and 5% (inactive) | 97% (active) and 92% (active) | 98.8% (active) and 96.5% (active) | 1% (inactive) | 99% (active) and 96% (active) | 98% (active) and 99.1% (active) | -10% (inactive) and 2% (inactive) | 99% (active) | 98.7% (active) and 99% (active)
NC(=O)c1cc(Br)cc(Br)c1O | 14% (inactive) | 79% (active) | 62.2% (inactive) | -13% (inactive) | 86% (active) | 75.1% (active) | 9% (inactive) | 90% (active) | 48.5% (inactive) | 5% (inactive) | 87% (active) | 94.5% (active) | 1% (inactive) | 77% (active) | 89.8% (active) | -10% (inactive) | 85% (active) | 79.6% (active)
O=c1[nH]c2cc([N+](=O)[O-])ccc2nc1/C=C(\O)c1ccc([N+](=O)[O-])cc1 | 21% (inactive) | 86% (active) | 54.2% (inactive) and -3.6% (inactive) | -4% (inactive) | 59% (inactive) | 16.1% (inactive) and -6.35% (inactive) | 13% (inactive) | 85% (active) | 82.1% (active) and -3.95% (inactive) | 4% (inactive) | 38% (inactive) | 34% (inactive) and -15.9% (inactive) | 11% (inactive) | 86% (active) | 4.75% (inactive) and 5.75% (inactive) | 6% (inactive) | 77% (active) | 68.4% (inactive) and -1.4% (inactive)
CCN(CC)c1ccc(NC(C(=O)c2ccccc2)c2ccccc2)cc1 (stereo not given) | 99% (active) and 2% (inactive) | 99% (active) and 46% (inactive) | 99.4% (active) and 54.9% (inactive) | 97% (active) and 2% (inactive) | 99% (active) and 30% (inactive) | 98.9% (active) and 37.1% (inactive) | 100% (active) and 8% (inactive) | 100% (active) and 83% (active) | 99.2% (active) and 81.2% (active) | 98% (active) and 0% (inactive) | 99% (active) and 7% (inactive) | 98.7% (active) and 42.6% (inactive) | 100% (active) and 2% (inactive) | 99% (active) and 44% (inactive) | 99.2% (active) and 53.5% (inactive) | 99% (active) and 2% (inactive) | 99% (active) and 46% (inactive) | 98.5% (active) and 68.2% (inactive)
Cc1ccccc1N=Nc1ccc(N=Nc2ccc(N)nc2N)c(C)c1 | 2% (inactive) | -23% (inactive) | 31.2% (inactive) | -19% (inactive) | 17% (inactive) | 62.1% (inactive) | -1% (inactive) | 11% (inactive) | 10.1% (inactive) | -4% (inactive) | -27% (inactive) | 15.3% (inactive) | -3% (inactive) | 9% (inactive) | 82.2% (active) | -2% (inactive) | -29% (inactive) | 28.9% (inactive)
C=C1CCC[C@@H]2[C@@](C)(Cc3cc(O)ccc3O)C(C)CC[C@]12C (stereo not given in full) | 16% (inactive) | 97% (active) | 97.5% (active) | 11% (inactive) | 97% (active) | 98.2% (active) | 25% (inactive) | 98% (active) | 97.7% (active) | -4% (inactive) | 97% (active) | 97.3% (active) | 0% (inactive) | 97% (active) | 97.8% (active) | 11% (inactive) | 96% (active) | 97.7% (active)
